Experimental findings from PubChem BioAssay AID720706 (Broad Institute, 2013) are described below.

In all, about 350,000 compounds went through this assay and about 5,500 (1.6%) were called active.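 Rule for the calls: active = significant combined selectivity score with lowered wild-type GFP, culture density cut under 30%, mutant RFP and density less affected; inactive = any of these conditions unmet.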 The list comes from a sample in which actives are over-represented; it also holds similar structures and randomly drawn compounds.

This assay is described as follows: reduced GFP signal of wild-type E. coli, primary screen, bacterial rRNA inhibitor project, GFP/RFP fluorescence, OD600, single point (AID 720706). Conditions: E. coli WT GFP vs humanized-ribosome RFP mutants, 24 h; GFP signal change (wild-type ribosome): stronger effect = lower value, DMSO median 0, no signal -100; OD600 change: measured here: OD600 growth, DMSO median 0, no signal -100; RFP signal change: measured here: RFP humanized mutant strains, DMSO median 0, no signal -100, concentration not given here.
As to `O=C(C[C@H]1C=C[C@H](NC(=O)CC2CC2)[C@@H](CO)O1)NCc1ccccc1`, the GFP signal change (wild-type ribosome) is -2.86% (inactive), the OD600 change was -1.4% and the RFP signal change is 0.749%.

Consider `O=C(C[C@@H]1C[C@H]2c3cc(NS(=O)(=O)c4ccc(F)cc4)ccc3O[C@H]2[C@H](CO)O1)NC1CCCC1`, for which the GFP signal change (wild-type ribosome) is -1.46% (inactive), the OD600 change is -4.87% and the RFP signal change was -0.359%.

On to `COc1ccc2nc(NC(=O)NC3CCCCC3)sc2c1`, for which the GFP signal change (wild-type ribosome) is -22.5% (active), the OD600 change is -17.5% and the RFP signal change was 7.27%.

As for `CCc1noc(C)c1C(=O)Nc1nc(-c2ccccc2)cs1`, the GFP signal change (wild-type ribosome) is -30.7% (active), the OD600 change stood at -24.6% and the RFP signal change is -5.38%.

Turning to `COC(=O)C[C@@H]1C[C@@H]2c3cc(NC(=O)NC4CCCC4)ccc3O[C@@H]2[C@@H](CO)O1`, the GFP signal change (wild-type ribosome) was 1.15% (inactive), the OD600 change came to -0.449% and the RFP signal change is -0.687%.

Turning to `CCOc1ccc(/C(O)=C2\C(=O)C(=O)N(c3ccc(OC)cc3)C2c2ccccc2[N+](=O)[O-])cc1` (stereo not given), the GFP signal change (wild-type ribosome) was -20.6% (active), the OD600 change turned out to be 6.17% and the RFP signal change came out at 5.06%.

Turning to `C[C@@H]1CN([C@@H](C)CO)C(=O)c2cccc(N(C)C)c2O[C@@H]1CN(C)S(C)(=O)=O`, the GFP signal change (wild-type ribosome) is 0.068% (inactive), the OD600 change is 11.7% and the RFP signal change is 1.6%.

`Cc1ccccc1NC(=O)c1cc(S(=O)(=O)Nc2cccc(C(=O)O)c2)ccc1Cl`: the GFP signal change (wild-type ribosome) is 9.89% (inactive), the OD600 change is 8.39% and the RFP signal change is -0.677%.

Turning to `COc1ccc2c3c(n(C)c2c1)[C@@H](CO)NCC31CCN(CC2CC2)CC1`, the GFP signal change (wild-type ribosome) is 8.18% (inactive), the OD600 change was found to be 22.6% and the RFP signal change was -3.19%.

For the compound `O=c1oc2ccccc2c(NC2CCCCC2)c1NS(=O)(=O)c1ccc(Cl)cc1`, the GFP signal change (wild-type ribosome) was 11.9% (inactive), the OD600 change is 7.09% and the RFP signal change was -0.375%.

`COc1cccc(N2C(=O)CN(Cc3ccccc3)C2=S)c1`: the GFP signal change (wild-type ribosome) is -8.56% (inactive), the OD600 change stood at -0.07% and the RFP signal change was 3.96%.

On to `C[C@H](CO)N1C[C@H](C)[C@@H](CN(C)C(=O)C2CC2)Oc2cc(C#CC(C)(C)O)ccc2S1(=O)=O`, for which the GFP signal change (wild-type ribosome) is 1.02% (inactive), the OD600 change is 10.5% and the RFP signal change is -2.74%.

Turning to `CCOc1cc(NS(=O)(=O)c2ccc(OC)cc2)c(OCC)cc1NC(C)=O`, the GFP signal change (wild-type ribosome) was 12.2% (inactive), the OD600 change was found to be 0.765% and the RFP signal change was 1.03%.

As for `CCNC(=O)Nc1ccc2c(c1)C(=O)N(C)[C@H]1CC[C@H](CC(=O)NCC3CCCCC3)O[C@@H]1CO2`, the GFP signal change (wild-type ribosome) is -0.861% (inactive), the OD600 change was determined as -5.67% and the RFP signal change was found to be 0.251%.

In the case of `Cc1cc(-c2ccc(C)c(S(=O)(=O)NCCCN(Cc3ccccc3)C(C)C)c2)on1`, the GFP signal change (wild-type ribosome) was -6% (inactive), the OD600 change is -18.2% and the RFP signal change is 1.25%.

With `COc1ccc2c3c(n(C)c2c1)[C@@H](CO)N(C(=O)c1cccnc1)CC31CCN(C(=O)c2cccnc2)CC1`, the GFP signal change (wild-type ribosome) was 2.76% (inactive), the OD600 change was found to be 15.2% and the RFP signal change came to -2.73%.

Regarding `COc1ccc(C#Cc2ccc([C@@H]3[C@H](CO)N4C(=O)CN(C(C)=O)C[C@@H]34)cc2)cc1`, the GFP signal change (wild-type ribosome) was -2.96% (inactive), the OD600 change was -13.2% and the RFP signal change was -2.12%.

As to `CCCNC(=O)N(C)C[C@H]1Oc2ncc(-c3cccc(C#N)c3)cc2C(=O)N([C@@H](C)CO)C[C@@H]1C`, the GFP signal change (wild-type ribosome) was 6.13% (inactive), the OD600 change was 2.48% and the RFP signal change is 4.15%.

On to `CCOCCCNC(=O)C1(O)c2cc(Br)ccc2NC(=O)N1c1ccc(C)c(C)c1` (stereo not given), for which the GFP signal change (wild-type ribosome) was 4.8% (inactive), the OD600 change is 3.91% and the RFP signal change was 0.676%.

`COc1ccc(/C(C)=N/NC(=O)CCC(=O)Nc2ccc(Cl)cc2Cl)c(OC)c1`: the GFP signal change (wild-type ribosome) is -6.41% (inactive), the OD600 change is -4.28% and the RFP signal change is 3.43%.

In the case of `O=C(Cc1ccc(Br)cc1)NCCc1ccccc1`, the GFP signal change (wild-type ribosome) was -13.7% (inactive), the OD600 change was 6.7% and the RFP signal change is -2.35%.

`COc1ccccc1-c1ccc([C@@H]2C[C@H]3[C@H](CON3C)CN2S(=O)(=O)c2cc(Cl)cc(Cl)c2)cc1`: the GFP signal change (wild-type ribosome) is 6.53% (inactive), the OD600 change amounted to 14.8% and the RFP signal change was -4.58%.

For `O=C(NCc1ccccc1)c1cccc(NC(=O)C2CCCCC2)c1`, the GFP signal change (wild-type ribosome) is -29.5% (active), the OD600 change was -22.2% and the RFP signal change turned out to be -7.71%.

Take `CCN1C(=O)/C(=C2\SC(N3CCCCC3)=NC2=O)c2ccccc21`: the GFP signal change (wild-type ribosome) is -24% (active), the OD600 change is 0.66% and the RFP signal change came to -4.52%.

As to `COCC(=O)Nc1ccc2c(c1)C(=O)N(C)C[C@H](OC)[C@@H](C)CN(CCc1ccccc1)[C@@H](C)CO2`, the GFP signal change (wild-type ribosome) was -2.84% (inactive), the OD600 change was determined as -4.45% and the RFP signal change stood at -1.3%.

For the compound `CCOc1cc(C=NNC(=O)CCCC(=O)NN=Cc2ccc(O)c(OCC)c2)ccc1O`, the GFP signal change (wild-type ribosome) is 4.33% (inactive), the OD600 change was -0.6% and the RFP signal change is 2.51%.

For the compound `COc1ccc(NC(=O)Nc2ccc3c(c2)C(=O)N([C@H](C)CO)C[C@H](C)[C@@H](CN(C)Cc2ccccc2)OCCCC[C@H](C)O3)cc1`, the GFP signal change (wild-type ribosome) is 2.43% (inactive), the OD600 change is -11% and the RFP signal change is 1.05%.

Take `O=C(NCC[C@H]1CC[C@@H](NC(=O)c2cnccn2)[C@H](CO)O1)Nc1ccc(Cl)cc1`: the GFP signal change (wild-type ribosome) is -40.4% (inactive), the OD600 change was -66.2% and the RFP signal change turned out to be 9.29%.

Take `O=C(NCCNc1ccccc1[N+](=O)[O-])c1ccccc1F`: the GFP signal change (wild-type ribosome) is -8.66% (inactive), the OD600 change is 7.69% and the RFP signal change is -6.27%.

Consider `COc1ccc(-c2cc(C(=O)N3CCN(Cc4ccc5c(c4)OCO5)CC3)on2)cc1OC`, for which the GFP signal change (wild-type ribosome) is -30.2% (active), the OD600 change was -22.1% and the RFP signal change was 4.69%.
